Laboratory results as given in PubChem BioAssay AID504841 (National Center for Advancing Translational Sciences (NCATS), 2011).
“And” between values parts separate entries of the source, which are not always exact repeats. Equal values may be shown once. Among all 1,100 compounds or so, about 160 (15%) were called active. Roughly 36% stayed inconclusive and do not appear here. Calls follow the shape of the dose curve; as a rule, active = well fitted inhibition curve with a large enough effect; inconclusive = small, poorly fitted or top-dose-only effect; inactive = no such curve, though single readings can be large or run the other way. A selection follows.
% is scaled to controls: 0 for no effect and ±100 for the full control effect; potency is read from the fitted curve at half-maximal effect.
Also: nearly all actives have a fitted effect of over 50% in size.

The compounds below were run against ATP-dependent DNA helicase Q1 (Homo sapiens) (UniProt P46063) (assay: Confirmation qHTS Assay for Inhibitors of RecQ-Like Dna Helicase 1 (RECQ1) - Round 2 Cherry Picks). Conditions: recombinant RECQ1 DNA unwinding, red fluorescence; series mostly up to 119 µM; activity, negative = inhibition: at the top concentration.
Sequence of ATP-dependent DNA helicase Q1 (Homo sapiens) (P46063 whole entry, looked up): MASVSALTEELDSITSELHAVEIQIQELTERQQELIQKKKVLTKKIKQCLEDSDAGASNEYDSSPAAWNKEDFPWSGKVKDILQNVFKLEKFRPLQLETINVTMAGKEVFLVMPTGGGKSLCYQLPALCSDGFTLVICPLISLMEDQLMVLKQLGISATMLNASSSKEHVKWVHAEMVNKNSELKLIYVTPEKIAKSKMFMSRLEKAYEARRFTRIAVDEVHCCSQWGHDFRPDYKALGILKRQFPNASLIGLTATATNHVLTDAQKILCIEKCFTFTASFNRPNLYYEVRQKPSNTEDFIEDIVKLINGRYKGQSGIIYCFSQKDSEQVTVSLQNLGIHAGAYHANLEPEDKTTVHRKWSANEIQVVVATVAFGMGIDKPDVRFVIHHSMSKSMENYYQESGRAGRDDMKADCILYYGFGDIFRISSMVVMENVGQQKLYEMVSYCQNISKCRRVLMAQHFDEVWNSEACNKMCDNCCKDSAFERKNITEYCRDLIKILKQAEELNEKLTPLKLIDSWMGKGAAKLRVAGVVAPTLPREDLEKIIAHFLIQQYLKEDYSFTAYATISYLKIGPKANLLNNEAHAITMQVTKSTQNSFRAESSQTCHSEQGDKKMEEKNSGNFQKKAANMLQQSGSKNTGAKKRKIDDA
Excerpt: Survival of cells and the faithful propagation of the genome depend on elaborate mechanisms of detecting and repairing DNA damage. Treatment of advanced cancer relies on radiation therapy or chemotherapy, which kill cancer cells by causing extensive DNA damage. It is often found, that cancer cells develop resistance to therapy through enhanced activity of DNA repair functions; this has led to an increased interest in developing drugs that interfere with DNA repair, which could sensitize cancer cells to conventional therapy. This validation qHTS assay pertains to human RECQ1, which is important in resolving abnormal DNA structures formed during replication or homologous recombination. Shutting down the expression of RECQ1 leads to chromosomal instability and higher radiation sensitivity in cultured cells. […] The validation assay was a fluorescence quenching based kinetic qHTS for RECQ1 Helicase DNA unwinding. The activity was measured as ATP-dependent separation of a 20-bp DNA duplex extended by 30-nt single-stranded tails (forked duplex). The forked DNA substrate was tagged with rhodamine fluorophore (carboxytetramethyl rhodamine, TAMRA) and BHQ-2 (Black Hole Quencher 2) dark quencher. Strand separation results in an increase in the fluorescence of TAMRA (excitation 525 nm, emission 598 nm). This substrate construct operates in a red-shifted region where very few compound library members have been noted to fluoresce (PubChem AIDs 593 and 594). An additional feature of the assay is the inclusion of 2.5 ug/ml poly (dIdC), to reduce interference by compounds such as DNA intercalators, a major source of false inhibitors. NIH Chemical Genomics Center [NCGC] NIH Molecular Libraries Probe Centers Network [MLPCN] MLPCN Grant: MH087284-01 Assay Submitter (PI): Opher Gileadi, Structural Genomics Consortium, University of Oxford
Three uL of reaction buffer (25 mM Tris-HCl (pH 8.0), 5 mM NaCl, 2 mM MgCl2, 1mM DTT, 0.01% Tween- 20, and 2.5 ug/ml poly(dI-dC), including enzyme (50 nM RECQ1T1), were dispensed into a 1536-well Greiner black assay plate via solenoid-valve based nanoliter dispensers. Compounds (23 nl each in columns 5-48) and control (23 nl each in column 2 as dose-response) were transferred via a Kalypsys pintool equipped with a 1536-pin array. The plates were incubated for 15 min at room temperature, and then 1 ul of substrates (200 nM DNA and 2 mM ATP, final concentrations) was added to start the reaction. The plate was transferred into a ViewLux high-throughput CCD imager where the reaction progress was measured in a discontinuous kinetic mode (two reads spaced 2 hours apart, with intermediate room temperature incubation of the covered assay plate) by using standard red-fluorescence optics (excitation filter 525 nm, emission filter 598 nm). Enzyme-free and vehicle (DMSO) controls were included for signal normalization.
For `O=C(CN1CCN(c2ccc(O)cc2)CC1)Nc1cc(S(=O)(=O)N2CCOCC2)ccc1Cl`, the “activity, negative = inhibition” value was -16.7% (inactive).
In the case of `O=C1c2ccccc2C(=O)N1Cc1cc(-c2ccccc2Cl)no1`, the “activity, negative = inhibition” value is reported as -18% (inactive).
`CC(Oc1cccc(NC(=O)c2cccs2)c1)C(=O)c1ccccc1` (stereo not drawn) was tested, and the “activity, negative = inhibition” value was -15.7% (inactive).
`O=C(NCCN1C(=O)S/C(=C\c2cccnc2)C1=O)c1ccc(S(=O)(=O)N2CCCC2)cc1` was tested, and the “activity, negative = inhibition” value was -0.658% (inactive).
`c1ccc2c(NC3C4CC5CC(C4)CC3C5)nc(N3CCOCC3)nc2c1` (stereo not drawn) was tested, and the “activity, negative = inhibition” value was -24.3% (inactive).
For `CCN(CC)c1ccc2oc(=O)c(C)nc2c1`, the Potency was 50.1 µM (active).
In the case of `CCc1ccc2nc3sc(C(=O)Nc4nnc(CC)s4)c(N)c3cc2c1`, the Potency is reported as 39.8 µM (active).
For `COc1ccc2[nH]c3c(C)c4cc[n+](C)cc4c(C)c3c2c1`, the Potency was 2.51 µM (active).
`COC(=O)Cc1cc(=O)n(-c2nc3ccccc3s2)[nH]1` was tested, and the “activity, negative = inhibition” value was -11.9% (inactive).
`COc1ccc(Cl)cc1C(=O)NNC(=S)NC(=O)/C=C/c1ccco1` was tested, and the “activity, negative = inhibition” value was -2.87% (inactive).
In the case of `CCCCOC(=O)c1ccc(NC(c2ccc(C)cc2)P(=O)(OC)OC)cc1` (stereo not drawn), the “activity, negative = inhibition” value is reported as -16.6% (inactive).
For `COc1c(O)cc2oc(-c3ccc(O)c(O)c3)cc(=O)c2c1O`, the Potency was 4.47 µM (active) and 2 µM (active).
For `COc1cc(C(=O)NCc2nnc(SCC(=O)Nc3nc4ccc(C)cc4s3)o2)cc(OC)c1OC`, the “activity, negative = inhibition” value was -7.03% (inactive).
For `COc1ccc(/C(N)=N/OC(=O)CCCc2ccccc2)cc1`, the “activity, negative = inhibition” value was -17.6% (inactive).
`Cc1ccc(Cc2cnc(N)s2)o1` was tested, and the “activity, negative = inhibition” value was -4.53% (inactive).
For `CCC(C)Cn1c(O)cc2nn(-c3nc4ccccc4s3)c(=O)c-2c1C` (stereo not drawn), the “activity, negative = inhibition” value was 0.169% (inactive).
In the case of `O=C(NCCCN1CCCCCC1)c1ccc(N2CCCC2=O)cc1`, the “activity, negative = inhibition” value is reported as -2.14% (inactive).
`COCCNC(=O)Nc1ccc2nc(-c3ccco3)c(-c3ccco3)nc2c1` was tested, and the “activity, negative = inhibition” value was -28.3% (inactive).
`CN1C(=O)/C(=C/c2ccco2)SC1=Nc1cccc(C(=O)O)c1` was tested, and the “activity, negative = inhibition” value was -25.9% (inactive).
In the case of `Oc1ccc(N=Cc2sc3ccccc3c2Cl)cc1`, the “activity, negative = inhibition” value is reported as -11.5% (inactive).
For `Cc1ccnc2nc(C(=O)Nc3nnc(-c4ccccc4)o3)nn12`, the “activity, negative = inhibition” value was -16.8% (inactive).
With `COc1ccc(NC(=O)CSc2nc(NS(=O)(=O)c3ccc(C)cc3)cc(=O)[nH]2)cc1` the “activity, negative = inhibition” value was -17.4% (inactive).
`COc1ccc(OCC(=O)Nc2nnc(-c3ccco3)s2)cc1` was tested, and the “activity, negative = inhibition” value was -18.5% (inactive).
For `O=C(CSc1ccc(-c2ccco2)nn1)NCc1ccc2c(c1)OCO2`, the “activity, negative = inhibition” value was -23.4% (inactive).
`NC1=NC(=O)C(Cc2cccc(Cl)c2Cl)S1` (stereo not drawn) was tested, and the “activity, negative = inhibition” value was -8.17% (inactive).
In the case of `Cc1cccc(-n2nc3c(c2NC(=O)c2ccc(Br)o2)CSC3)c1C`, the “activity, negative = inhibition” value is reported as -41.9% (inactive).
In the case of `CC(C)Cn1c(N)c(C(=O)NCc2cccs2)c2nc3ccccc3nc21`, the “activity, negative = inhibition” value is reported as -24.6% (inactive).
For `CCC(c1nnnn1Cc1ccco1)N(Cc1cc2cc(OC)ccc2[nH]c1=O)C1CCCCC1` (stereo not drawn), the “activity, negative = inhibition” value was -21.4% (inactive).
In the case of `CCc1cc(C(c2ccccc2OC)N2CCOCC2)c(NC(=O)c2ccccc2)s1` (stereo not drawn), the “activity, negative = inhibition” value is reported as -9.28% (inactive).
In the case of `COc1cccc(NC(=S)C(C#N)=C2N(C)c3ccccc3N2C)c1`, the “activity, negative = inhibition” value is reported as -0.219% (inactive).
`COC(C(=O)Nc1ccc(S(=O)(=O)Nc2ccc(C)c(C)c2)cc1)c1ccccc1` (stereo not drawn) was tested, and the “activity, negative = inhibition” value was -14.3% (inactive).
`Oc1c(C=Nc2cccc3nsnc23)ccc2ccccc12` was tested, and the Potency was 39.8 µM (active).
`CC(C)C1N=C2c3ccccc3N=C(SCC(=O)c3ccc(O)c(O)c3)N2C1=O` (stereo not drawn) was tested, and the Potency was 3.16 µM (active).
